This is an account of results in PubChem BioAssay (Tox21).

Test [1] in a line: qHTS assay to identify small molecule agonists of the sonic hedgehog signaling (Shh) pathway (AID 1259368; calls by dose curve;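 note: NIH/3T3-derived 3T3Gli1-Luc cells carrying a stable Gli1-driven firefly luciferase reporter; series mostly up to about 92 µM; nearly all actives have a fitted effect of over 15% in size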). In short, it runs like this: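 Read-out: firefly luciferase luminescence from a Gli1 response element reporter stably integrated in NIH/3T3-derived 3T3Gli1-Luc cells, measured 30 min at room temperature after reagent addition. Compound exposure lasted 24 hr at 37 C, 5% CO2.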

Test [2] is described as follows: qHTS assay to identify small molecule antagonists of the sonic hedgehog signaling (Shh) pathway (AID 1259369; calls by dose curve; note: nearly all actives have a fitted effect of over 45% in size). The procedure, abridged:
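Luminescence readout: firefly Luc under Gli1 response element in 3T3Gli1-Luc cells (NIH/3T3 clone). Antagonist mode, stimulation by conditioned medium; compound exposure 24hr at 37 C, 5% CO2.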
Background: Quantitative high-throughput screening tests each substance at several concentrations.

Test [3] is described as follows: qHTS assay to identify small molecule antagonists of the estrogen receptor beta (ER-beta) signaling pathway - cell viability counter screen (AID 1259382). Note: series mostly up to about 92 µM; nearly all actives have a fitted effect of over 55% in size. The procedure, abridged: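 Luminescent ATP read-out (CellTiter-Glo, 30 min, RT) taken in the same wells as the bla reporter assay. HEK293T ER-beta-UAS-bla cells in 2% charcoal-stripped FBS were exposed to compounds with 1nM E2 for 16 hr at 37C.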

Test [4] concerns the target Estrogen receptor (Homo sapiens) (UniProt P03372). As to the kind of experiment: qHTS assay to identify small molecule agonists of the estrogen receptor alpha (ER-alpha) signaling pathway in the presence of an antagonist (AID 1259383; calls by dose curve; note: top concentration of the series differs between compounds; nearly all actives have a fitted effect of over 15% in size). In short, it runs like this: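 Luciferase luminescence (ONE-Glo, 30min at room temperature) measured in VM7Luc4E2 cells after 22hr compound exposure at 15 concentrations, with 10.0nM ICI-182,780 final present; cells express endogenous ER-alpha and carry four EREs upstream of luciferase.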

Test [5] can be described thus: qHTS assay to identify small molecule agonists or antagonists of the thyroid stimulating hormone receptor (TSHR) signaling pathway - wild type cell line counter screen (AID 1259384; calls by dose curve). The procedure, abridged: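 Wild-type HEK293 cells were plated 18 h at 37 C/5% CO2, pin-dosed with compound plus Ro20-1724 medium, held 30 min at room temperature, then given cAMP-d2 and anti-cAMP-cryptate; fluorescence was read after 1 h. Fifteen concentrations, triplicate.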

Test [6] deals with Thyrotropin receptor (Homo sapiens) (UniProt P16473). As to the kind of experiment: qHTS assay to identify small molecule antagonists of the thyroid stimulating hormone receptor (TSHR) signaling pathway (AID 1259385; calls by dose curve; note: nearly all actives have a fitted effect of over 20% in size). The procedure, abridged: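 TSHR-HEK293 cells were plated and held 18 h at 37C/5% CO2, then given compound plus Ro20-1724 and stimulated with TSH at 1.5 ng/mL final. After 30 min at room temperature, cAMP was detected with cAMP-d2/anti-cAMP-cryptate (1 h) by fluorescence.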
Thyrotropin receptor (Homo sapiens), sequence (P16473 whole entry, looked up): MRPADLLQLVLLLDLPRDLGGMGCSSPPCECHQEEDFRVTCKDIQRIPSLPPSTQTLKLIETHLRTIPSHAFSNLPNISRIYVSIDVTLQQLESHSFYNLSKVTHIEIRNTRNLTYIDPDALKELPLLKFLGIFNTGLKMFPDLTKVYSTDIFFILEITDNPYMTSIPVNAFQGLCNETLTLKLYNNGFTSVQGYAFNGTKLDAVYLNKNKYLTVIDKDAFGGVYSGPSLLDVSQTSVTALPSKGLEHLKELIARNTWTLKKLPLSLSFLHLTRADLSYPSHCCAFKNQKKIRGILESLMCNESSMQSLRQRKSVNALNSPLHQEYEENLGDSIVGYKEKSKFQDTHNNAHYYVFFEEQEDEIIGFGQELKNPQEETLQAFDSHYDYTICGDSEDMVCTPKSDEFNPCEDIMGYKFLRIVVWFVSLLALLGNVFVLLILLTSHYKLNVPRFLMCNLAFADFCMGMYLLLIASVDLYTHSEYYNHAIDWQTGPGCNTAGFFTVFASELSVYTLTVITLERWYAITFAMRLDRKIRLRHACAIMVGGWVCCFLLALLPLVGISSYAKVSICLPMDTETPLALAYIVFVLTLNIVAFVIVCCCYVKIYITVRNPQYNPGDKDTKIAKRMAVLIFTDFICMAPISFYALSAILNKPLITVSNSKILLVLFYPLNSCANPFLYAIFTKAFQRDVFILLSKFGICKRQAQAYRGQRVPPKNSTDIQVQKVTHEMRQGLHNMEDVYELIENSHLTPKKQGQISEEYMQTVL

Test [7] can be described thus: qHTS assay to identify small molecule agonists of the estrogen receptor alpha (ER-alpha) signaling pathway in the presence of an antagonist - cell viability counter screen (AID 1259386). Note: series mostly up to about 92 µM; nearly all actives have a fitted effect of over 30% in size. In short, it runs like this: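 Read-out: CellTiter-Fluor fluorescence after 1hr reagent incubation, measured in the same wells as the luciferase readout. VM7Luc4E2 cells were exposed to 15 compound concentrations with 10.0nM ICI-182,780 for 22hr at 37C.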

Test [8] deals with Progesterone receptor (Homo sapiens) (UniProt P06401). Put plainly: qHTS assay to identify small molecule agonists of the progesterone receptor (PR) signaling pathway (AID 1346784; calls by dose curve; note: nearly all actives have a fitted effect of over 30% in size). In short, it runs like this:
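Cells (PR-UAS-bla HEK 293T, GripTite) were plated in assay medium containing 2% charcoal-stripped FBS and incubated 6 hr. Test compounds in DMSO were added for 16 hr at 37C. FRET substrate was then loaded for 2 hr at room temperature before fluorescence reading.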

The target is the same in test [9]. Put plainly: qHTS assay to identify small molecule antagonists of the progesterone receptor (PR) signaling pathway (AID 1346795; active = well fitted inhibition curve with a large enough effect in the signal ratio in the repeat runs, not every such curve was filed as active; the % refers to the signal ratio; note: potency is the fitted concentration of half-maximal effect). In short, it runs like this:
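Antagonist mode: compounds tested against 1 nM (final) promegestone stimulation in HEK293T cells expressing PR-UAS-bla reporter, 16 hr at 37C, 5% CO2; beta-lactamase activity detected via B/G FRET substrate after 2 hr at room temperature.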

Test [10] in a line: qHTS assay to identify small molecule antagonists of the progesterone receptor (PR) signaling pathway - cell viability counter screen (AID 1346798). Note: series mostly up to about 92 µM; nearly all actives have a fitted effect of over 50% in size. The procedure, abridged:
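Counter screen for cytotoxicity: viability of PR-UAS-bla HEK293T cells was measured with CellTiter-Glo luminescence following 16 hr compound exposure in the presence of R5020.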

Test [11] in a line: qHTS assay to identify small molecule agonists of the progesterone receptor (PR) signaling pathway - cell viability counter screen (AID 1346799; calls by dose curve; note: nearly all actives have a fitted effect of over 45% in size). The procedure, abridged: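 Cells (PR-UAS-bla HEK293T) are plated at 3,000/well in 2% charcoal-stripped FBS medium, rested 6 hr, dosed and incubated 16 hr at 37C. CellTiter-Glo is then added and luminescence measured after 30 min at room temperature.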

Test [12] can be described thus: qHTS assay to identify small molecule agonists of the TGF-beta/Smad signaling pathway - cell viability counter screen (AID 1346829). Note: top concentration of the series differs between compounds; nearly all actives have a fitted effect of over 45% in size. In short, it runs like this:
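In parallel with the Smad reporter read, viability of HEK 293T cells stably carrying SBE-bla is quantified by ATP luminescence following 5 hr compound treatment.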

Test [13] is described as follows: qHTS assay to identify small molecule agonists of the TGF-beta/Smad signaling pathway (AID 1346859; active = well fitted activation curve with a large enough effect in the signal ratio in the repeat runs, not every such curve was filed as active; the % refers to the signal ratio; note: series mostly up to about 77 µM). The procedure, abridged:
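Reporter line: HEK 293T with stably integrated SBE-controlled beta-lactamase. Compound exposure lasts 5 hr at 37 C and 5% CO2; substrate loading follows for 2 hr at room temperature, with emission read at 460 and 530 nm.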

Test [14] has as its target Thyrotropin-releasing hormone receptor (Homo sapiens) (UniProt P34981). As to the kind of experiment: qHTS assay to identify small molecule antagonists of the thyrotropin-releasing hormone receptor (TRHR) signaling pathway (AID 1346877; active = well fitted inhibition curve with a large enough effect in the repeat runs, not every such curve was filed as active; note: series mostly up to about 51 µM). In short, it runs like this:
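HEK293/TRHR cells, 18 h, 37 °C; Ca2+ dye 2 h; cpd 5 min RT; TRH 1 nM final; fluorescence read 3 min, 1 s intervals; 15 concs, triplicate.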

The nature of test [15]: qHTS assay to identify small molecule agonists of the androgen receptor (AR) signaling pathway in the presence of an antagonist - cell viability counter screen (AID 1259379).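 Note: MDA-kb2 human breast cancer cells carrying an MMTV luciferase reporter; series mostly up to about 92 µM; nearly all actives have a fitted effect of over 25% in size.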 In short, it runs like this: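 Viability counter screen: CellTiter-Fluor fluorescence, measured in the same wells as the luciferase read-out. MDA-kb2 cells, 3,000/well, with nilutamide at 3.0uM final and compounds at 15 concentrations, 16 hr at 37C, 0% CO2.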

The nature of test [16]: qHTS assay to identify small molecule antagonists of the TGF-beta/Smad signaling pathway - cell viability counter screen (AID 1346824). Note: nearly all actives have a fitted effect of over 50% in size. The procedure, abridged: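 SBE-bla HEK 293T cells were plated overnight at 37 C, then given compounds in DMSO plus TGF-beta1 (added as 0.25 ng/mL solution) for 5 hr. After the bla read, CellTiter-Glo was added to the same wells and luminescence read after 30 min at room temperature.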

The target in test [17] is Estrogen receptor beta (Homo sapiens) (UniProt Q92731). As to the kind of experiment: qHTS assay to identify small molecule agonists of the estrogen receptor beta (ER-beta) signaling pathway (AID 1259377; active = well fitted activation curve with a large enough effect in the signal ratio in the repeat runs, not every such curve was filed as active; the % refers to the signal ratio). The procedure, abridged: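 Agonist mode cell assay in GripTite HEK293T cells expressing an ER-beta fusion that drives beta-lactamase from an Upstream Activator Sequence; 16 hr compound exposure at 37C, then 2 h LiveBLAzer B/G FRET substrate at room temperature, fluorescence read-out.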
Estrogen receptor beta (Homo sapiens), sequence (Q92731 whole entry, looked up, the tested form may be a part): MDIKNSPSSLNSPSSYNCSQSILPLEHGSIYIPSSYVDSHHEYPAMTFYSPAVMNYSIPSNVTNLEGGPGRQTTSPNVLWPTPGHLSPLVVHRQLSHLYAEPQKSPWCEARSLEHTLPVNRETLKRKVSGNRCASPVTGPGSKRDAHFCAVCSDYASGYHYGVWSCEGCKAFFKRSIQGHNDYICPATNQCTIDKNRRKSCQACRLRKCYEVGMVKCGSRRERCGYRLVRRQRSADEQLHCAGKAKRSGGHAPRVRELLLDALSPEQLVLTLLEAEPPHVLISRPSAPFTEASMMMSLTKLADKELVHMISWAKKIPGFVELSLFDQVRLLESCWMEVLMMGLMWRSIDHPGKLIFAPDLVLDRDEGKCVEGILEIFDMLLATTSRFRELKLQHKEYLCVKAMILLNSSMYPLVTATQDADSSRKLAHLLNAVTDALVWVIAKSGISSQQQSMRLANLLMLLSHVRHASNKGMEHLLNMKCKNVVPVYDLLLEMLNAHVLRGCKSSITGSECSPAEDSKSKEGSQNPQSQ

Test [18] has the same target. As to the kind of experiment: qHTS assay to identify small molecule antagonists of the estrogen receptor beta (ER-beta) signaling pathway (AID 1259378; active = well fitted inhibition curve with a large enough effect in the signal ratio in the repeat runs, not every such curve was filed as active; the % refers to the signal ratio). In short, it runs like this: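 ER-beta-UAS-bla HEK293T (GripTite) cells in 2% charcoal-stripped FBS medium were preincubated 6 hr at 37C, dosed with compound, then stimulated with 1 nM E2 (final) for 16 hr; beta-lactamase reporter read by B/G FRET fluorescence after 2 hr substrate loading.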

For test [19], the target named is Androgen receptor (Homo sapiens) (UniProt P10275). Put plainly: qHTS assay to identify small molecule agonists of the androgen receptor (AR) signaling pathway in the presence of an antagonist (AID 1259381; calls by dose curve; note: nearly all actives have a fitted effect of over 15% in size). In short, it runs like this:
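Luciferase read-out (ONE-Glo, 30min room temperature) in MDA-kb2 MMTV-reporter cells; agonist mode run in presence of AR antagonist nilutamide, 3.0uM final. Compounds tested as 15-point series, 16hr exposure at 37C, 0% CO2.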

Test [20] can be described thus: qHTS assay to identify small molecule agonists of the estrogen receptor beta (ER-beta) signaling pathway - cell viability counter screen (AID 1259380). Note: nearly all actives have a fitted effect of over 30% in size. The procedure, abridged: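 Luminescence read-out (CellTiter-Glo, 30 min, room temp) taken in the same wells as the beta-lactamase reporter assay; ER-beta-UAS-bla HEK293T cells exposed to DMSO-dissolved compounds for 16 hr at 37C in 2% charcoal-stripped FBS medium.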

A number with no mark means an inactive call. Records with an inconclusive call do not appear. The source made the active and inactive calls. Unless noted, calls come from the whole dose curve; as a rule, active = well fitted curve in the direction sought with a large enough effect in the repeat runs; inconclusive = weak or mixed curves; inactive = no such curve, though single readings can be large; an effect the other way counts as inactive or inconclusive.

Progesterone receptor (Homo sapiens), sequence (P06401 whole entry, looked up): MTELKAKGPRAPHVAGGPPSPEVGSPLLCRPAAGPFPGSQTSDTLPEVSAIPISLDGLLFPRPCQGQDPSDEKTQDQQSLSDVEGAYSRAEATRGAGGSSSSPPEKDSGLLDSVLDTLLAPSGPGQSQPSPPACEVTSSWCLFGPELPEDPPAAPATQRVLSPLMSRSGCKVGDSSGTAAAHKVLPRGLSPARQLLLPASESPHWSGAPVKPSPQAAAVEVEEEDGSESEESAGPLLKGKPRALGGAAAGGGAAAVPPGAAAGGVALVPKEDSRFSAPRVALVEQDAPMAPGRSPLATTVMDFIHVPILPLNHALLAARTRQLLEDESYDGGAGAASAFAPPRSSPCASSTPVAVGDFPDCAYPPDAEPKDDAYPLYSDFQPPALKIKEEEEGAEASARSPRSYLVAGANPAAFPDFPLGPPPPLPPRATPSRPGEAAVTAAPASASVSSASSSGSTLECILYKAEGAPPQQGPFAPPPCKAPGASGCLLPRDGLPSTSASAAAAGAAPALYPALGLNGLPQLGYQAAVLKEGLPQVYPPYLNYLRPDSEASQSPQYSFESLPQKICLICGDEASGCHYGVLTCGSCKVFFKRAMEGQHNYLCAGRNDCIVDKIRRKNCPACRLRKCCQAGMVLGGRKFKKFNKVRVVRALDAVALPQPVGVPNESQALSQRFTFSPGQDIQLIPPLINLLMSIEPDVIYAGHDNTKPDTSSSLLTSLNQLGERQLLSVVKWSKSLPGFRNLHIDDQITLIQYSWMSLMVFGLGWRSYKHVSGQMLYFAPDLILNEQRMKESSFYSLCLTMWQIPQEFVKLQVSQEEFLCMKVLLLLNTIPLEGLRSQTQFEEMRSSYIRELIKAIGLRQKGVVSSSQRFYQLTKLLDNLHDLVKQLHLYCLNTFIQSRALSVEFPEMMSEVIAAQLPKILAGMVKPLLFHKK
Estrogen receptor (Homo sapiens), sequence (P03372 whole entry, looked up): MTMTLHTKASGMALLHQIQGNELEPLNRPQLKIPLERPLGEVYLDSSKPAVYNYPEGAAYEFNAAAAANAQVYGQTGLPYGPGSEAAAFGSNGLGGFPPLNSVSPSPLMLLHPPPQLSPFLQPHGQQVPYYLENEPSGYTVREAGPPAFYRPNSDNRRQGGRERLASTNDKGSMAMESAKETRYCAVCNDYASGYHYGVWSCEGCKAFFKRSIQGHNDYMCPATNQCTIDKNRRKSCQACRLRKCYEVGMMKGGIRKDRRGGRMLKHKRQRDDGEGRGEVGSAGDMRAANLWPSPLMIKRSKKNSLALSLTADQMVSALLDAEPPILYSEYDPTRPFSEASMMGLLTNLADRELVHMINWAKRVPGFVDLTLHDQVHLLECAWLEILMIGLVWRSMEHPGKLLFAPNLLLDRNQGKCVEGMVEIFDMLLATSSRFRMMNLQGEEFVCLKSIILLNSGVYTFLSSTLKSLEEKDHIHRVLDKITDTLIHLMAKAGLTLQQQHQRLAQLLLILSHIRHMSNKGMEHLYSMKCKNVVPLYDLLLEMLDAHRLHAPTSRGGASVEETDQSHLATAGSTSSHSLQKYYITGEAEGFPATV
Thyrotropin-releasing hormone receptor (Homo sapiens), sequence (P34981 whole entry, looked up): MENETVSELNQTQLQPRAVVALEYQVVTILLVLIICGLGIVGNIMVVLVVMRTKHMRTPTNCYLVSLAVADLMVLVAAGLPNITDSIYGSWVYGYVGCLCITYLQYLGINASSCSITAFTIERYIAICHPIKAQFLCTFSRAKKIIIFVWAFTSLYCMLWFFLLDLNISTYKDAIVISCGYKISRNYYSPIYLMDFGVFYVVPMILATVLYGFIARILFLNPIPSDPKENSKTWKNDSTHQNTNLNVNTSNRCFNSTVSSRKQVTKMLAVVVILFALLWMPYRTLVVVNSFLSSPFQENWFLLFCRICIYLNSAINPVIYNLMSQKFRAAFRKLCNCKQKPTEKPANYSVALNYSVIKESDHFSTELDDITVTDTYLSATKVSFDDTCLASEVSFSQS
Androgen receptor (Homo sapiens), sequence (P10275 whole entry, looked up): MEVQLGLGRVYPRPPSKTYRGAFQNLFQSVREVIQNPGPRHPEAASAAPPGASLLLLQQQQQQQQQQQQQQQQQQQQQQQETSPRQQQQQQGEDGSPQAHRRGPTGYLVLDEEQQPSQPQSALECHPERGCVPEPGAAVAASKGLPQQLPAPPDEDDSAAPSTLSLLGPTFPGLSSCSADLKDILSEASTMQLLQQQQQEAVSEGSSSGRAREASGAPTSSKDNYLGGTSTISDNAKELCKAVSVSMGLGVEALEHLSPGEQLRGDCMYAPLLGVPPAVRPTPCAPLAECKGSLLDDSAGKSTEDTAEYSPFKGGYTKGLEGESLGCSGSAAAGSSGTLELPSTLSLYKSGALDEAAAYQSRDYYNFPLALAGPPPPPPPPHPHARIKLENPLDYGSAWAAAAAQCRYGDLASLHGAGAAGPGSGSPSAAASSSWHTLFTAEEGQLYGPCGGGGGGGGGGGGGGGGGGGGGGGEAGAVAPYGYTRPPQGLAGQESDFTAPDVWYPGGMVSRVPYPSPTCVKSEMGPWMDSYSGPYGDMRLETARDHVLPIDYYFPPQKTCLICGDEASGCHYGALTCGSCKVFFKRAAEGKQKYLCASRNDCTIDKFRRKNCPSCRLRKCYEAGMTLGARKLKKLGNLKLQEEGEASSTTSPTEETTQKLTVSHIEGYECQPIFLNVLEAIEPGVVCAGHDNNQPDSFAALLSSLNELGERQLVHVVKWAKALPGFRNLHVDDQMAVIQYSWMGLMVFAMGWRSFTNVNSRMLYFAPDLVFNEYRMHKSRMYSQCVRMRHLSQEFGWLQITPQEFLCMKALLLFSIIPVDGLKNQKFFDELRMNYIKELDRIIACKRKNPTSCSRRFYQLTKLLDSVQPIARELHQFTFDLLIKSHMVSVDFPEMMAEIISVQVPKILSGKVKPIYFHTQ

On to `C=CC(=O)OCCCCCCCCCC`, for which the Potency entry in test [1], in test [2], in test [3], in test [4], in test [6] and in test [7] was “inactive” in each case. The Potency result in test [8], in test [9], in [10] and in [11] was “inactive” in each case. Also, the outcome in test [5], in test [12], in test [13] and in test [14] was inactive.
Take `Cc1c(Cl)cccc1Nc1ccccc1C(=O)O`: the Potency result in [1], in test [2], in test [15], in [4], in [6] and in test [7] was “inactive” throughout. Besides, the Potency entry in [8] and in [10] was “inactive” throughout. Moreover, the call in test [16] and in [14] was inactive.
For `CC1(C)[C@@H]2CC[C@]3(C2)[C@@H]1C(=O)CCC3(C)C`, the Potency result in [1], in [17], in test [18], in test [15], in test [19] and in [3] was “inactive” in each case. For the same molecule, the Potency entry in test [4], in test [6], in test [7], in test [8], in [9] and in test [10] was “inactive” each time. For the same molecule, the outcome in test [16], in [12] and in test [13] was inactive.
As to `Cc1ccccc1CCO`, the Potency entry in test [1], in [17], in [18], in [15], in [20] and in test [3] was “inactive” in each case. Besides, the Potency entry in test [4], in test [6], in test [7], in test [8], in test [9] and in [10] was “inactive” in each case. Also, the Potency result in [11] was “inactive”. Besides, the outcome in [5], in test [16], in test [12], in test [13] and in test [14] was inactive.
As to `COc1ccc(/C(C)=C/C(=O)O)c(OC)c1`, the Potency result in [17], in [18], in test [15], in test [20], in test [3] and in [4] was “inactive” in each case. Further, the Potency result in test [6], in test [7], in [8], in [9], in test [10] and in test [11] was “inactive” in each case. Moreover, the call in test [5], in test [16], in test [12] and in [13] was inactive.
For `COc1ccc(C(=O)c2ccc(C)cc2)c(O)c1`, the Potency entry in test [2], in test [15], in test [20], in test [3], in test [4] and in test [7] was “inactive” each time. Besides, the Potency entry in test [8] and in test [10] was “inactive” throughout. The molecule was called inactive in test [5], in test [12] and in test [14]. Also, the Potency in [9] was 19.5 µM (active).
As for `c1ccc(CN(Cc2ccccc2)Cc2ccccc2)cc1`, the Potency result in test [17], in [3], in test [7], in [8], in [10] and in [11] was “inactive” throughout. Moreover, the call in test [5], in test [16], in [12], in test [13] and in [14] was inactive.
